Data: PubChem BioAssay AID488895 (Broad Institute, 2010)
The whole screen tested about 340,000 compounds, of which about 120 (0.035%) were called active.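 Rule for the calls: active = mean replicate inhibition at least 50% and at least half of replicates individually reaching 50%; inconclusive = only one of the two criteria met; inactive = neither criterion met.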 The entries come from a sample that favours actives as a whole.

Assay: blockers of twin-arginine translocation in E. coli – MC4100, TorA-mCherry reporter, fluorescence, single point, primary screen (AID 488895);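 note: exported cargo escapes ClpAP degradation while cytoplasmic cargo is degraded and loses fluorescence; 0% = median of neutral control wells and 100% = median of NaSCN control wells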
Conditions: E. coli MC4100 TorA-mCherry Tat export, at 10 µM, active compounds read high

| Compound | inhibition |
| --- | --- |
| COc1ccc(N2CC(C(=O)NCCN3C(=O)S/C(=C\c4cccnc4)C3=O)CC2=O)c(OC)c1 (stereo unspecified) | -1.64% (inactive) |
| COC(=O)c1cc(NC(=O)CC2C(=O)NCCN2C(=O)c2ccc(F)cc2)cc(C(=O)OC)c1 (stereo unspecified) | -6.39% (inactive) |
| CCCCCCn1cc(C(=O)O)c(=O)c2cc(F)c(N3CCCCC3)cc21 | 4.11% (inactive) |
| COc1ccc(NC(=O)CSc2nc(NS(=O)(=O)c3ccc(C)cc3)cc(=O)[nH]2)cc1 | 0.509% (inactive) |
| CC(C#N)OC(=O)c1cccnc1SCC(=O)Nc1ccc2c(c1)OCO2 (stereo unspecified) | -6.97% (inactive) |
| O=C1CCC/C(=N\NC(=O)NC2CCCCC2)C1 | 4.42% (inactive) |
| CCc1nnc(NS(=O)(=O)c2ccc(NC(=S)NC(=O)/C=C/c3cccs3)cc2)s1 | 3.92% (inactive) |
| CCc1ccccc1N1C(=O)C2C3CC(=O)C(c4ccccc43)C2C1=O (stereo unspecified) | -1.63% (inactive) |
| Cc1ccc(CSCC2Nc3ccc(C(=O)N4CCN(c5ccc(F)cc5)CC4)cc3NC2=O)cc1 (stereo unspecified) | -4.6% (inactive) |
| COc1ccccc1N(CCOc1ccccc1)S(=O)(=O)c1ccccc1 | 10% (inactive) |
| COC(=O)c1ccc(CN(c2ccccc2OC)S(=O)(=O)c2cccs2)o1 | 22.7% (inactive) |
| CC(C)CC(O)C1CCN(C(=O)CCc2nnc(-c3ccc4c(c3)OCO4)o2)CC1 (stereo unspecified) | -2.64% (inactive) |
| Cc1ccc(SCC(=O)c2cc(C)c(OC(=S)N(C)C)c(C)c2)cc1 | 5.72% (inactive) |
| CCCn1c(SCC(=O)c2ccc3c(c2)OCCO3)nnc1C(C)C | 1.9% (inactive) |
| O=C(CNC(=O)c1cc(S(=O)(=O)N2CCOCC2)ccc1N1CCCC1)Nc1ccc(F)c(F)c1 | -7.06% (inactive) |
| CCn1cc(/C=C(\NC(=O)c2cc(OC)c(OC)c(OC)c2)C(=O)N2CCN(C)CC2)c2ccccc21 | 6.75% (inactive) |
| CNC(=O)c1nnc(Cc2ccc(Cl)cc2)o1 | -1.7% (inactive) |
| Cc1cccc(NS(=O)(=O)c2cc(Cl)ccc2Cl)n1 | 1.57% (inactive) |
| CCN(C(=O)c1cc([N+](=O)[O-])ccc1NCc1cccnc1)c1ccccc1 | -1.18% (inactive) |
| CC(=O)c1ccc(NC(=O)C(C)OC(=O)c2ccc(NS(=O)(=O)c3ccc4[nH]c(=O)[nH]c4c3)cc2)cc1 (stereo unspecified) | -1.62% (inactive) |
| O=C1C=C(c2cccc(Br)c2)C[C@@H](c2ccc(F)cc2)C1 | 18.1% (inactive) |
| COc1ccccc1NC(=O)c1cc(N2C(=O)C3C4CCC(C4)C3C2=O)ccc1Cl (stereo unspecified) | -14.7% (inactive) |

| Compound | inhibition |
| --- | --- |
| CC(NC(=O)COc1cccnc1[N+](=O)[O-])c1ccc(Cl)cc1Cl (stereo unspecified) | -4.49% (inactive) |
| CCCOc1ccc2c3c(c(=O)oc2c1OCCC)CCC3 | 14.7% (inactive) |
| O=C(Nc1nnc(C2=COCCO2)o1)c1ccc([N+](=O)[O-])s1 | -7.65% (inactive) |
| CCc1nc(C)cn1S(=O)(=O)c1cc([N+](=O)[O-])ccc1Cl | -13.2% (inactive) |
| COc1cc(C2C(C#N)=C(C)NC3=C2C(=O)CC(C)(C)C3)ccc1O (stereo unspecified) | 4.04% (inactive) |
| COc1cc(NS(=O)(=O)c2ccc(NC(=O)c3ccc([N+](=O)[O-])cc3)cc2)ncn1 | -6.48% (inactive) |
| Cc1nc(C(=O)N2CCCC(C(=O)c3ccc(Cl)cc3)C2)cs1 (stereo unspecified) | 0.604% (inactive) |
| Cc1noc(C)c1CCC(=O)O | 1.5% (inactive) |
| CCn1cc(C(=O)NCCO)c(=O)c2cc(F)c(N3CCN(C)CC3)cc21 | 81.4% (active) |
| CC1CCCN(C(=O)c2ccc3c(c2)C(=O)N(CCC2=CCCCC2)C3=O)C1 (stereo unspecified) | 5.37% (inactive) |
| COc1cc(C2OC(c3cc(OC)c(OC)c(OC)c3)C(C)C2C)cc(OC)c1OC (stereo unspecified) | -3.59% (inactive) |
| N#Cc1nc(N)nc(N(c2ccccc2)c2ccccc2)n1 | -1.07% (inactive) |
| COCCCn1c(SCc2cccc(OC)c2)nc2cc(OC)c(OC)cc2c1=N | 8.62% (inactive) |
| O=C1C(Cl)=C(Oc2ccccc2)C(=O)c2ccccc21 | -14.1% (inactive) |
| COc1ccc(-c2nn(C)c(=O)c3ccccc23)cc1CNC(=O)C1CCCCC1 | 5.51% (inactive) |
| CC(=O)N1CCN(CC(c2ccccc2)c2ccccc2)CC1 | -7.44% (inactive) |
| COCCCNC(=O)C1CC(=O)N(CCc2ccc(F)cc2)C1 (stereo unspecified) | 3.6% (inactive) |
| COC(=O)c1cc2n(n1)CCCNC2=O | -2.39% (inactive) |
| O=C(/C=C/Nc1ccc(S(=O)(=O)Nc2cnc3ccccc3n2)cc1)c1cccnc1 | -0.716% (inactive) |
| Cc1cc(C)cc(C(=O)N2CCN=C2SCc2ccc([N+](=O)[O-])cc2)c1 | 7.58% (inactive) |
| CC(C)(C)c1ccc(/C=C/C(=O)NC2CCS(=O)(=O)C2)cc1 (stereo unspecified) | 0.013% (inactive) |
| CCOC(=O)c1sc2nc(C)nc(SCC(N)=O)c2c1C | -4.58% (inactive) |

| Compound | inhibition |
| --- | --- |
| CCn1ccnc1CN(C)C(=O)c1ccc2nc(Cc3ccc(OC)cc3)oc2c1 | -0.56% (inactive) |
| O=C(Nc1cccc(F)c1)NC1CCCCCCC1 | 3.94% (inactive) |
| O=S1(=O)CCO[C@H]2Cc3ccccc3[C@H]2N1Cc1ccccc1 | -48.1% (inactive) |
| COCCCNC(=O)CCc1nc2cccnc2n1Cc1ccc(OC)cc1 | 5.25% (inactive) |
| CCn1cc(C(=O)NCCC(=O)NCCO)c(=O)c2cc3c(cc21)OCO3 | 0.475% (inactive) |
| O=[N+]([O-])c1ncc(Br)cc1Nc1ccccc1 | -4.47% (inactive) |
| O=C1NCCn2nc3ccccc3c21 | -31.2% (inactive) |
| COc1ccccc1NC(=O)COC(=O)Cc1ccc(S(=O)(=O)N2CCCCC2)s1 | -5.48% (inactive) |
| Cn1ccc(=Nc2ccc(NC(=O)c3ccc(N=c4ccn(C)c5ccc([N+](=O)[O-])cc45)cc3)cc2)cc1 | 112% (active) |
| COC(=O)C1CCN(CC(N)=O)CC1 | -3.53% (inactive) |
| O=C(CCc1nnc2ccc(NCc3ccccc3Cl)nn12)NCC1CCN(C2CCCC2)C1 (stereo unspecified) | 1.11% (inactive) |
| Cc1c(C)c2cc3c4c(oc3c(C)c2oc1=O)CCCC4 | -3.36% (inactive) |
| COc1ccc(C2NCCCC2c2ccccc2)cc1 (stereo unspecified) | 0.669% (inactive) |
| O=C(NCc1ccccc1)c1onc(CSc2ccncc2)c1C(=O)NCc1ccccc1 | 4.39% (inactive) |
| COC(=O)c1c(C(=O)OC)c(-c2cccc(C)c2)n2c1CS(=O)C2 (stereo unspecified) | 4.25% (inactive) |
| CC(C)(C)S(=O)(=O)N1Cc2cc(CO)cc(CCO)c2[C@H]1CCO | -5.8% (inactive) |
| COc1ccccc1C(=O)N/C(=C/c1ccc2c(c1)OCO2)C(=O)Nc1cccc(C(=O)O)c1 | 0.855% (inactive) |
| COc1c(N2CCN(C(=S)Nc3ccccc3F)C(C)C2)c(F)cc2c(=O)c(C(=O)O)cn(C3CC3)c12 (stereo unspecified) | 91.3% (active) |
| O=C(CN1CCN(S(=O)(=O)c2ccc(F)cc2)CC1)NC1CC1 | 2.17% (inactive) |
| CC1(C)CC(=O)C(N=Nc2c(F)cccc2F)=C(O)C1 | -8.43% (inactive) |
| Cc1nc2ccc(C(=O)N3CCSCC3)cc2s1 | -5.07% (inactive) |
| Cc1oc2cc3oc(=O)ccc3cc2c1C | -9.08% (inactive) |
